The record followed here is PubChem BioAssay (EPA / NIEHS).

As usually defined, the AC50 is the concentration giving half of the maximal activity seen.

Structures are written as SMILES. The source made the active and inactive calls. Rule for the calls: active = hit-call score of the fitted dose curve at least 0.9, where 1 is the maximum; inactive = score below 0.9.

What all share (details): mRNA level, 48 h; actives raise or lower the signal
Read-out in test [1]: Fatty Acid-Binding Protein 1 (FABP1), FABP1 (gene 2168)
Nature of the test: LTEA_HepaRG_FABP1: Life Technologies and Expression Analysis (LTEA) Assay for Fatty Acid-Binding Protein 1 (FABP1) using HepaRG (AID 2283494). The procedure, abridged: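 qRT-PCR readout of FABP1 transcript (normalized to three housekeeping genes) after 48 h chemical exposure of HepaRG cells; eight concentrations, half-log steps, max 100 uM, 0.5% DMSO vehicle; gain or loss fitted relative to DMSO baseline.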

Read-out in test [2]: Cytochrome P450 4A22 (Homo sapiens) (UniProt Q5TCH4)
The test can be described thus: LTEA_HepaRG_CYP4A22: Life Technologies and Expression Analysis (LTEA) Assay for Cytochrome P450 4A22 (CYP4A22) using HepaRG (AID 2283495). The procedure, abridged:
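Gene expression measured by qRT-PCR against three housekeeping genes (ACTB, GAPDH, POLR2A), with gain or loss fitted relative to 0.5% DMSO vehicle. HepaRG cultures received 48 h chemical treatment, top concentration 100 uM, half-log steps, duplicate wells.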

Read-out in test [3]: Cytochrome P450 7A1 (Homo sapiens) (UniProt P22680)
Nature of the test: LTEA_HepaRG_CYP7A1: Life Technologies and Expression Analysis (LTEA) Assay for Cytochrome P450 7A1 (CYP7A1) using HepaRG (AID 2283496). The procedure, abridged:
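Using 0.5% DMSO as vehicle and baseline, chemicals were tested in duplicate over an 8-point range from 100 uM on HepaRG cells for 48 h; qRT-PCR signals were normalised to ACTB, GAPDH and POLR2A.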

Read-out in test [4]: Glutathione S-Transferase (GSTA2), GSTA2 (gene 2939)
The test can be described thus: LTEA_HepaRG_GSTA2: Life Technologies and Expression Analysis (LTEA) Assay for Glutathione S-Transferase (GSTA2) using HepaRG (AID 2283497). The gist of the method:
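qRT-PCR readout of GSTA2 transcript, normalized to three housekeeping genes, fitted bidirectionally against 0.5% DMSO baseline. Differentiated HepaRG cells received compound for 48 h at 8 concentrations (top 100 uM, half-log steps).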

Read-out in test [5]: Glutamate-cysteine ligase catalytic (GCLC), GCLC (gene 2729)
Nature of the test: LTEA_HepaRG_GCLC: Life Technologies and Expression Analysis (LTEA) Assay for Glutamate-cysteine ligase catalytic (GCLC) using HepaRG (AID 2283498). The procedure, abridged: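 HepaRG, 48 h exposure, 8-pt half-log series from 100 uM, 0.5% DMSO vehicle; TaqMan qRT-PCR for GCLC mRNA, housekeeping-normalized; bidirectional curve fit vs DMSO baseline.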

Read-out in test [6]: growth arrest and DNA damage 45 (GADD45G), GADD45G (gene 10912)
The test can be described thus: LTEA_HepaRG_GADD45G: Life Technologies and Expression Analysis (LTEA) Assay for growth arrest and DNA damage 45 (GADD45G) using HepaRG (AID 2283499). The procedure, abridged: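 GADD45G transcript level by qRT-PCR (housekeeping-normalized: ACTB, GAPDH, POLR2A) after 48 h chemical treatment of a single HepaRG lot in serum-free induction medium; eight-point half-log series up to 100 uM in 0.5% DMSO, duplicates, up- or down-regulation scored.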

Read-out in test [7]: Glutamate-cysteine ligase regulatory (GCLM), GCLM (gene 2730)
The test can be described thus: LTEA_HepaRG_GCLM: Life Technologies and Expression Analysis (LTEA) Assay for Glutamate-cysteine ligase regulatory (GCLM) using HepaRG (AID 2283500). The procedure, abridged: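 In this multiplexed HepaRG gene-expression assay, GCLM mRNA change after 48 h treatment (8 concentrations, max 100 uM) was scored against DMSO by bidirectional curve fitting.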

Read-out in test [8]: Glutathione S-transferase M3 (GSTM3), GSTM3 (gene 2947)
The test can be described thus: LTEA_HepaRG_GSTM3: Life Technologies and Expression Analysis (LTEA) Assay for Glutathione S-transferase M3 (GSTM3) using HepaRG (AID 2283501). The procedure, abridged:
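GSTM3 transcript levels came from Fluidigm TaqMan qRT-PCR normalized to three housekeeping genes, fitted in both directions against DMSO. HepaRG cultures received chemicals for 48 h in serum-free induction medium (0.5% DMSO), 8 half-log concentrations up to 100 uM, duplicate.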

Read-out in test [9]: Heat shock 70 kDa protein 1 (HSPA1A), gene 3303
The test can be described thus: LTEA_HepaRG_HSPA1A: Life Technologies and Expression Analysis (LTEA) Assay for Heat shock 70 kDa protein 1 (HSPA1A) using HepaRG (AID 2283502). The gist of the method:
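An oxidative-stress marker readout: HepaRG cells treated 48 h in duplicate with an eight-point series (highest 100 uM) had HSPA1A mRNA quantified by TaqMan qRT-PCR. Activity was fitted in both directions using 0.5% DMSO as baseline.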

Read-out in another test: CYP3A5 (gene 1577)
The test can be described thus: LTEA_HepaRG_CYP3A5: Life Technologies and Expression Analysis (LTEA) Assay for CYP3A5 using HepaRG (AID 2283493). The procedure, abridged:
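Readout was CYP3A5 mRNA by qRT-PCR. HepaRG cultures were exposed for 48 h in serum-free induction medium to chemicals at up to 100 uM, and responses were fitted in both directions relative to DMSO vehicle.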

Regarding `CC(C)=CCCC(C)CCO` (configuration not stated), the molecule was called inactive in test [1], in test [2], in test [3], in [4], in test [5] and in test [6]. Also, the molecule was called inactive in test [7], in test [8] and in test [9].
Consider `Cc1ccc(C)c(O)c1`, for which the call in test [1], in [2], in test [3], in test [4], in test [5] and in [6] was inactive. The outcome in test [7], in [8] and in test [9] was inactive.
Take `CC[C@H]1OC(=O)[C@H](C)[C@@H](O[C@H]2C[C@@](C)(OC)[C@@H](O)[C@H](C)O2)[C@H](C)[C@@H](O[C@@H]2O[C@H](C)C[C@H](N(C)C)[C@H]2O)[C@](C)(O)C[C@@H](C)C(=O)[C@H](C)[C@@H](O)[C@]1(C)O`: the molecule was classed as inactive (in the test with CYP3A5 (gene 1577); in test [1]; in [2]; in test [3]; in test [4]; in [5]). The call in [7], in [8] and in [9] was inactive.
For the molecule `CCOC(=O)c1ccc(C2CCC(NC[C@H](O)COc3ccc(O)c(NS(C)(=O)=O)c3)CC2)cc1` (some centres not stated), the outcome (with CYP3A5 (gene 1577); in test [1]; in [2]; in test [3]; in [4]; in test [5]) was inactive. The call in [6], in test [7], in [8] and in test [9] was inactive.
Take `CCNc1ccccc1`: the outcome in [1], in test [2], in test [3], in test [4], in [5] and in test [6] was inactive. For the same molecule, the molecule was called inactive in test [7], in test [8] and in test [9].
In the case of `O=c1[nH]c2ccc(S(=O)CCN3CCC(Cc4ccc(F)cc4)CC3)cc2o1` (configuration not stated), the AC50 is 80.3 µM (active) in test [1]; 80 µM (active) in test [2]; 72.5 µM (active) in test [3]; 87.5 µM (active) in [4]; 71.6 µM (active) in test [6]; 50 µM (active) in [7]. For the same molecule, in test [9], the AC50 was 50 µM (active). Moreover, the call in test [5] and in [8] was inactive.
For `CCCCCCCCCCCCc1ccccc1`, the call in [1], in [2], in test [3], in test [4], in [5] and in [6] was inactive. The call in [7], in test [8] and in test [9] was inactive.
Take `O=C(O)c1cccc(Oc2ccccc2)c1`: the AC50 in test [1] is 50 µM (active). Also, the outcome in test [2], in test [3], in [4], in [5], in test [6] and in [7] was inactive. The molecule was classed as inactive in test [8] and in test [9].
In the case of `CCCCC(CC)COC(=O)c1ccc(C(=O)OCC(CC)CCCC)cc1` (configuration not stated), the outcome in test [1], in [2], in test [3], in test [4], in [5] and in test [6] was inactive. Further, the result in [7], in test [8] and in test [9] was inactive.
As to `C=CC(=C)CCC=C(C)C`, the outcome (with CYP3A5 (gene 1577); in test [1]; in [2]; in test [3]; in test [4]; in [5]) was inactive. For the same molecule, the molecule was called inactive in test [6], in [7], in test [8] and in [9].
`CC(O)CN(CCN(CC(C)O)CC(C)O)CC(C)O` (configuration not stated): the AC50 with CYP3A5 (gene 1577) is 12.4 µM (active); in [4], 12.5 µM (active). The molecule was called inactive in test [1], in [2], in [3], in test [5], in test [6] and in test [7]. Besides, the call in test [8] and in [9] was inactive.
`CCc1cc(SCc2sc(-c3ccc(C(F)(F)F)cc3)nc2CN2CCN(c3ccc(OC)cc3)CC2)ccc1OCC(=O)O`: the AC50 in test [1] is 76.8 µM (active); in test [2] it was 8.62 µM (active); in [3] it was 7.1 µM (active); in test [4], 77 µM (active); in [5], 94.1 µM (active); in test [6] it was 91.2 µM (active). For the same molecule, the AC50 in test [7] was 26.5 µM (active); in test [9], 89.4 µM (active). Also, the molecule was called inactive in test [8].
`O=c1n(CC2CO2)c(=O)n(CC2CO2)c(=O)n1CC1CO1` (configuration not stated): the molecule was classed as inactive (with CYP3A5 (gene 1577); in [1]; in [2]; in test [3]; in test [4]; in test [5]). Also, the result in test [6], in test [7], in test [8] and in test [9] was inactive.
With `CC(=O)OC[C@H]1O[C@@](COC(C)=O)(O[C@H]2O[C@H](COC(C)=O)[C@@H](OC(C)=O)[C@H](OC(C)=O)[C@H]2OC(C)=O)[C@@H](OC(C)=O)[C@@H]1OC(C)=O`, the molecule was classed as inactive (in the test with CYP3A5 (gene 1577); in test [1]; in test [2]; in test [3]; in [4]; in test [5]). Also, the molecule was classed as inactive in test [6], in [7], in test [8] and in [9].
Consider `Nc1nc2ncc(CNc3ccc(C(=O)N[C@@H](CCC(=O)O)C(=O)O)cc3)nc2c(=O)[nH]1`, for which the call in test [1], in test [2], in test [3], in [4], in [5] and in test [6] was inactive. The call in [7], in test [8] and in test [9] was inactive.
As for `COCCOc1cc2cc(C(=O)NC3CCN(C(C)C)CC3)n(CC(=O)Nc3ccc(Cl)cn3)c2cn1`, the AC50 in test [1] was 34.9 µM (active); in test [2], 76.7 µM (active); in test [3], 41.2 µM (active); in test [4], 45 µM (active); in [6], 45 µM (active); in [8], 45 µM (active). Further, the result in test [5] and in test [7] was inactive.
Take `O=C(O)CCN(C1(C(=O)NO)CCCC1)S(=O)(=O)c1ccc(Oc2ccc(F)cc2)cc1`: the outcome (with CYP3A5 (gene 1577); in [1]; in test [2]; in [3]; in test [4]; in [5]) was inactive. Also, the outcome in [6], in [7], in test [8] and in test [9] was inactive.
Take `COC(=O)CC(=O)OC`: the result (in the test with CYP3A5 (gene 1577); in [2]; in [4]; in [5]; in test [6]; in test [7]) was inactive. Further, the result in test [8] and in test [9] was inactive. Also, the AC50 in test [1] and in [3] was 50 µM (active) each time.
Take `O=C(NS(=O)(=O)/C=C/c1ccccc1)c1ccc(F)cc1Cl`: the figures for the AC50 in test [1] and in test [3] were 2.67 µM (active) and 23.4 µM (active), respectively. For the same molecule, the result in [2], in [4], in test [5], in test [6], in test [7] and in [8] was inactive. In test [9], the molecule was called inactive.
Take `COCCOCCOCCOC`: the result in [1], in [2], in [3], in test [4], in test [5] and in test [6] was inactive. Also, the molecule was classed as inactive in test [7], in test [8] and in [9].
As for `Nc1ccc(Nc2ccccc2)cc1`, the AC50 in test [1] and in test [3] was 50 µM (active) in each case. Also, the call in test [2], in test [4], in test [5], in test [6], in [7] and in test [8] was inactive. In addition, in test [9], the call was inactive.
For `CC1=CC(=O)CC(C)(C)C1`, the result in [1], in test [2], in [3], in [4], in test [5] and in [6] was inactive. Besides, the molecule was classed as inactive in test [7], in [8] and in test [9].
For `Cc1c(-c2cccnc2)c2ccccc2n1CCCCC(=O)O`, the outcome in test [1], in test [2], in test [3], in [4], in [5] and in test [6] was inactive. Also, the outcome in test [7], in test [8] and in test [9] was inactive.
For `CC(C)CCCCCCCOC(=O)CCCCC(=O)OCCCCCCCC(C)C`, the molecule was called inactive in [1], in test [2], in [3], in test [4], in [5] and in [6]. Besides, the molecule was classed as inactive in [7], in test [8] and in test [9].
